# CHX counter – affects cycloheximide protein synthesis inhibition readout, counter-screen; 300,000 compounds, 12% hits; max response, %; cell reporter, cycloheximide protein synthesis inhibition counterscreen; in the data active = max response mostly above about 13%, no sharp cut-off; inactive = mostly below about 14%; also: read at 38.3 µM for the half of the compounds with a filed dose; 0% is about no effect
# NS1 inh – inhibitors of influenza NS1 protein function | 270,000 compounds, 0.4% hits | Potency, µM (doses to about 46.1 µM), inactives show at the highest dose activity, positive = more growth; calls by dose curve; also: potency is read from the fitted curve at half-maximal effect; actives are rising curves; nearly all actives have a fitted effect of over 50% in size
#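 Compounds were scored for reversing the slow growth caused by influenza A NS1 in S. cerevisiae, measured by optical density at 600 nm. Assay medium contained 2% galactose at pH 6.0; NS1-free yeast of the same strain were the positive control.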
# SARS PLpro yeast – inhibitors of SARS-CoV papain-like protease in yeast | 330,000 compounds, 0.19% hits | AID 485353 | Potency, µM (titrated, usually from 32.9 µM), inactives show at the highest dose activity, positive = growth rescue, actives largely listed as activators | S. cerevisiae expressing SARS-CoV PLpro, growth rescue; calls by dose curve; also: potency is read from the fitted curve at half-maximal effect; 0% is about no effect; nearly all actives have a fitted effect of over 55% in size
# Shiga toxin inh – inhibitors of Shiga toxin in Vero cells; AID 2315; Vero cells, Shiga toxin protein synthesis inhibition reporter; inhibition, % at 38.7 µM; 290,000 compounds, 9.2% hits; in the data active = inhibition mostly above about 28%, no sharp cut-off; inactive = mostly below about 43%; also: 0% is about no effect
# LmPK inhibitor – LmPK (Leishmania mexicana) enzyme inhibition; purified LmPK, Kinase-Glo ATP luminescence, 1 h; Q27686; Potency, µM (titrated, usually from 57.5 µM), for inactives: at the top dose activity change, negative = inhibition, actives largely listed as inhibitors; 290,000 compounds, 0.37% hits; also: potency is read from the fitted curve at half-maximal effect; % is scaled to controls: 0 for no effect and ±100 for the full control effect
# Target sequence (Q27686 whole entry, looked up): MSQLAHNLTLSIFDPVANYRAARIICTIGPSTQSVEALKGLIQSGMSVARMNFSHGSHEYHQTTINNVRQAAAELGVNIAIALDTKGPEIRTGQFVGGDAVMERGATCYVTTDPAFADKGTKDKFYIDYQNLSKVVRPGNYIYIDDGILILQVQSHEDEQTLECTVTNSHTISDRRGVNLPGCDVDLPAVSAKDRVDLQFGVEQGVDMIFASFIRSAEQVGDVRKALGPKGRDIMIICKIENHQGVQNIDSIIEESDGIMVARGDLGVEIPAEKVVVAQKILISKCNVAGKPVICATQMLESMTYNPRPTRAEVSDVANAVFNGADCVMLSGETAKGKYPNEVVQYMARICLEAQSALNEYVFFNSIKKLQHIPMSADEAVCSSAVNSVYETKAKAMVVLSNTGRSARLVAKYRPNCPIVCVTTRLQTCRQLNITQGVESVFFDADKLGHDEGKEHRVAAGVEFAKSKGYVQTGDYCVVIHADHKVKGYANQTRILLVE
#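 Screened at intermediate enzyme activity to detect both inhibitors and activators: LmPK at 0.1 nM, with a 0.5 nM enzyme column as activation reference. PEP 0.5 mM, ADP 0.1 mM; ATP detected by luminescence after 1 h.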
# Tb PYK inh – inhibitors of Trypanosoma brucei pyruvate kinase. AID 624173. TbPYK enzyme, Kinase-Glo Plus ATP luminescence, 45 min. 410,000 compounds, 0.12% hits. Potency, µM (series often up to 76.8 µM), for the others: top-dose activity, negative = inhibition, most hits filed as inhibitors; also: potency is read from the fitted curve at half-maximal effect; % is scaled to controls: 0 for no effect and ±100 for the full control effect; nearly all actives have a fitted effect of over 50% in size
#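 TbPYK + substrate in 50 mM TEA pH 7.2, 100 mM KCl, 10 mM MgCl2, 0.05% BSA, 0.01% Tween-20; cpd pinned; ADP 130 uM final; 45 min RT; Kinase-Glo Plus 10 min; luminescence endpoint.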
# The depositor's hits bear a star; ? = inconclusive; . = not tested or not shown; [ ] = another dose, or the depositor's remark. Shown is part of a subset that was picked to be rich in hits. Unless noted, calls follow the shape of the dose curve; as a rule, active = well fitted curve in the direction sought with a large enough effect; inconclusive = small, poorly fitted or top-dose-only effect, or another doubt; inactive = no such curve, though single readings can be large; an effect the other way counts as inactive or inconclusive.
SMILES,CHX counter,NS1 inh,SARS PLpro yeast,Shiga toxin inh,LmPK inhibitor,Tb PYK inh
CCc1ccc(CNC(=O)C(CC)n2nc(C)c3c(C)n(-c4ccccc4)nc3c2=O)cc1 (centres undefined),.,.,.,.,.,-4%
O=C(Nc1ccc(/C=C/c2nc3ccccc3o2)cc1)c1cccc(C(F)(F)F)c1,34*,14%,-4%,102*,-1%,-1%
Cc1c(C(=O)N2CCCCC2CCN2CCCC2=O)oc2c(F)cccc12 (centres undefined),5,-4%,1%,-6,-8%,7%
NC(=O)CC[C@H](NC(=O)c1ccc(F)cc1)C(=O)N1CCN(Cc2ccc3c(c2)OCO3)CC1,.,.,-1%,.,.,-1%
CCCOc1ccc(Cn2cnc3ccccc32)cc1,14*,-8%,-4%,2,5%,3%
Fc1ccccc1COc1ccc(C(=S)N2CCCC2)cc1,34*,-9%,-8%,116*,0%,-5%
COc1ccccc1NCc1nnc(-c2ccccc2)o1,20*,-16%,6%,14,0%,0%
CN(Cc1ccccc1)C(=O)COc1ccc(C(C)(C)C)cc1,27*,2%,1%,57*,-2%,2%
O=C(Nc1ccc(NC(=O)c2ccco2)c(Cl)c1)c1ccccc1,47*,2%,-2%,79*,-18%,3%
CCOC(=O)N1C2=NC(C(=O)OC)=C(C(=O)OC)[C@@H]3N(C)c4ccccc4[C@]23C[C@H]1C(=O)OC,23*,11%,-4%,-1,-7%[11.5 µM],4%
COc1cccc(CN(CC2CCCO2)C(=O)c2cc3ccccc3oc2=O)c1 (centres undefined),44*,-2%,0%,77*,0%,-1%
Cc1ccc(C(=O)/C=C/Nc2ccccc2C(N)=O)o1,54*,-20%,.,83*,-27%,-6%
COc1ccc(C(=O)NCCSCc2ccccc2)cc1OC,6,.,-5%,34,-4%,-7%
CCOc1ccc(C)cc1S(=O)(=O)n1cnc2ccccc21,-4,-21%,1%,4,-4%,6%
CCCCc1ccc(NC(=O)C2CCCO2)cc1 (centres undefined),55*,1%,-6%,72*,-10%,-9%
COc1cnn(-c2ccc(C)cc2)c(=O)c1Br,39*,.,4%,61,2%,-3%
CCC(C(=O)OCC(=O)NC1CCS(=O)(=O)C1)c1ccccc1 (centres undefined),.,.,2%,.,.,1%
O=C(Nc1ccc(Cl)cn1)c1ccc(Oc2ccccc2)cc1,34*,-29%,-16%,32*,-7%,-4%
CCc1ccc(CN2CCN(c3ncccn3)CC2)cc1,26*,-4%,1%,.,8%,8%
CC(C)(C)c1ccc(-c2nc(NCc3cccnc3)c3ccccc3n2)cc1,51*,-65%,-90%,76*,-2%,-2%
Cc1ccc(/C=N\Nc2cn[nH]c(=O)c2Cl)cc1,38*,-38%,9%,107,-2%,0%
CN1CCN(CCCNC(=O)c2ccc(/C=C3\Oc4ccccc4N(Cc4ccccc4F)C3=O)cc2)CC1,-7,-3%,-18%,-3,5%,3%
CC(C)CC(=O)Nc1ccc2nc(SCC(=O)N3CCOCC3)sc2c1,.,.,.,.,.,2%
CC1CCCCN1C(=O)CSc1nnc(-c2ccco2)o1 (centres undefined),37*,0%,1%,108*,-7%,2%
COC(=O)c1ccc(/C=C/c2ccc3cccc(OC(C)=O)c3n2)cc1,57*,-32%,28%,117*,?,-11%
SMILES,CHX counter,NS1 inh,SARS PLpro yeast,Shiga toxin inh,LmPK inhibitor,Tb PYK inh
Cn1cnnc1Sc1cc(N2CCN(S(=O)(=O)c3ccc(Cl)c(Cl)c3)CC2)ccc1[N+](=O)[O-],-4,25%,6%,1,2%,-6%
Cc1ccc(C(O)C(=O)c2ccco2)cc1 (centres undefined),.,.,4%,.,.,0%
COC(=O)c1ccc2c(c1)sc(=NC(=O)CCS(=O)(=O)c1ccccc1)n2C,.,.,-7%,.,.,-3%
COc1ccc(C)cc1NC(=O)c1ccccc1N(C)S(=O)(=O)c1ccccc1,-2,-15%,-9%,-8,4%,0%
C=CCn1c(N)c(C(=O)Nc2ccc(C)cc2)sc1=S,30*,3%,18%,15,3%,-12%
CCCCCCC1CCC(c2nc(-c3ccncc3)no2)CC1 (centres undefined),-4,6%,4%,-9,1%,3%
COc1ccc(-n2c(=O)c3c4c(sc3n(Cc3ccc(C(C)(C)C)cc3)c2=O)CCC4)c(OC)c1,.,.,.,.,.,-4%
CCC(c1nnc(SCC(=O)Nc2ccc(C(=O)N(C)C)cc2)n1Cc1ccccc1)N(C)C (centres undefined),-1,-5%,-7%,16,0%,3%
O=C(COC(=O)CCSc1ccc(Cl)cc1)NCc1ccco1,19*,5%,0%,53,-1%,-24%
CC(C)OC(=O)CC(=O)CSc1nc2c(cc1C#N)CCCCCC2,15,12%,-3%,17,1%,-4%
Cc1ccc(/C=C2/SC(=S)N(CCC(=O)N3CCN(C)CC3)C2=O)cc1,-3,-1%,0%,8,-3%,4%
COc1ccccc1C(=O)Nc1cc(C)on1,45*,-10%,-6%,.,-4%,8%
CCCOC(=O)NCCCN(C)C,-8,.,.,-6,.,.
CC1CCCC(NC(=O)CN(C)CC(=O)Nc2ccc(F)cc2)C1C (centres undefined),.,.,-3%,.,.,-10%
COC(=O)c1sc(NC(=S)NC(=O)c2ccc(F)cc2)nc1C,18,.,0%,48,2%,.
CCOCCCNC(=S)N1CCN(C(=O)C(=O)Nc2ccc(C(=O)OC)cc2)CC1,-3,11%,29%,-5,-4%,-8%
COc1ccc(-c2cc3nc4c(c(N5CCC6(CC5)OCCO6)n3n2)CCCC4)cc1,.,-45%,.,.,.,.
COc1ccc2nc(NC(=O)CSc3nc4cccnc4n3C)sc2c1,6,-3%,3%,-23,-1%,5%
Cn1nnnc1SCC(=O)N1N=C(c2ccc(Cl)cc2)CC1c1ccco1 (centres undefined),.,.,0%,.,.,3%
COc1ccc(/C=N/c2oc(-c3ccccc3)cc2C#N)cc1,16*,-24%,-10%,28,2%,-2%
CCCn1nnc(NC(=O)c2cccc(OCC(C)C)c2)n1,39*,-2%,-14%,71*,-4%,12%
Cc1ccc(CSc2nnc(C(F)(F)F)n2Cc2ccc(F)cc2)cc1,16*,-37%,-1%,21,0%,-10%
CCOC(=O)N1CCN(c2nc(-c3ccc(Cl)cc3)cs2)CC1,36*,5%,-5%,46*,3%,-4%

# Screening data deposited in PubChem by National Center for Advancing Translational Sciences (NCATS).
